Data from the supplement of paper PMC6555819.

What was measured:
Experiment in all cases: PBM binding z-score (relative to random genomic background probes); higher = stronger binding; sequences stand for … in GC…GCGATTGACAGCGTAGAATGAAGG
[1] = test system: FXR:RXRa (NR concentration 270 nM, RXRa partner concentration 90 nM)
Summary of the method: (§1)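 Regression normalization was applied to scanned fluorescence from custom Agilent 4×180K protein-binding microarrays. Before scanning, arrays were incubated 1 h with ligand-free nuclear receptor dimers, and binding was detected with antibodies against each partner (one per run). Binding z-scores use the random background probes as reference.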

[2] = test system: LXRa:RXRa (NR concentration 270 nM, RXRa partner concentration 90 nM)
Summary of the method: as §1

[3] = test system: LXRa homodimer (NR concentration 270 nM)
Summary of the method: as §1

[4] = test system: LXRb:RXRa (NR concentration 270 nM, RXRa partner concentration 90 nM)
Summary of the method: as §1

[5] = test system: LXRb homodimer (NR concentration 270 nM)
Summary of the method: as §1

[6] = test system: PPARa:RXRa (NR concentration 270 nM, RXRa partner concentration 90 nM)
Summary of the method: as §1

[7] = test system: PPARg:RXRa (NR concentration 180 nM, RXRa partner concentration 90 nM)
Summary of the method: as §1

[8] = test system: PPARg:RXRa 270nM:90nM, anti-RXR (NR concentration 270 nM, RXRa partner concentration 90 nM)
Summary of the method: as §1

[9] = test system: PPARg:RXRa 30nM:10nM, anti-RXR (NR concentration 30 nM, RXRa partner concentration 10 nM)
Summary of the method: as §1

[10] = test system: PPARg:RXRa 90nM:30nM, anti-RXR (NR concentration 90 nM, RXRa partner concentration 30 nM)
Summary of the method: as §1

[11] = test system: PPARg:RXRa DBDmut IVT, anti-RXR (DBD mutation: RXRa K156A/R161A, NR concentration 270 nM, RXRa partner concentration 90 nM)
Summary of the method: as §1

[12] = test system: PPARg:RXRa IVT, anti-PPARg (NR concentration 270 nM, RXRa partner concentration 90 nM)
Summary of the method: as §1

[13] = test system: PPARg DBDmut:RXRa IVT, anti-PPARg (DBD mutation: PPARg1 K132A/R137A, NR concentration 270 nM, RXRa partner concentration 90 nM)
Summary of the method: as §1

[14] = test system: PPARg DBDmut IVT, anti-PPARg (DBD mutation: PPARg1 K132A/R137A, NR concentration 270 nM)
Summary of the method: as §1

[15] = test system: PPARg homodimer (NR concentration 180 nM)
Summary of the method: as §1

[16] = test system: PXR:RXRa (NR concentration 270 nM, RXRa partner concentration 90 nM)
Summary of the method: as §1

[17] = test system: PXR homodimer (NR concentration 270 nM)
Summary of the method: as §1

[18] = test system: RARa:RXR (NR concentration 270 nM, RXRa partner concentration 90 nM)
Summary of the method: as §1

[19] = test system: RARa homodimer (NR concentration 270 nM)
Summary of the method: as §1

[20] = test system: RARb:RXRa (NR concentration 270 nM, RXRa partner concentration 90 nM)
Summary of the method: as §1

Row | Sequence | PBM binding z-score [1] | PBM binding z-score [2] | PBM binding z-score [3] | PBM binding z-score [4] | PBM binding z-score [5] | PBM binding z-score [6] | PBM binding z-score [7] | PBM binding z-score [8] | PBM binding z-score [9] | PBM binding z-score [10] | PBM binding z-score [11] | PBM binding z-score [12] | PBM binding z-score [13] | PBM binding z-score [14] | PBM binding z-score [15] | PBM binding z-score [16] | PBM binding z-score [17] | PBM binding z-score [18] | PBM binding z-score [19] | PBM binding z-score [20]
1 | CCTATTAGTTGACCATAAGGGCAACCCAAGCTCG | 1.15 | 0.607 | 0.597 | 0.677 | 0.607 | 0.81 | 0.661 | 0.62 | 0.211 | 0.475 | 0.483 | 0.597 | 0.502 | 0.375 | 1.63 | 1.12 | 1.26 | 1.22 | 1.66 | 1.53
2 | TGAATGAGGTTACAGATCAGGGAACGTGGCGTCG | 1.82 | 1.45 | -0.368 | 0.694 | 0.104 | 2.94 | 2.65 | 3.06 | 1.45 | 2.65 | 2.62 | 3.25 | 0.697 | 0.0776 | 0.777 | 0.892 | -0.64 | 1.67 | 0.0673 | 1.9
3 | ACTCGGAGGACATAGGTCAGAGCTACGCCAGTGA | 1.33 | 1.54 | 0.379 | 1.13 | -0.23 | 2.89 | 3.73 | 4.68 | 2.29 | 3.87 | 0.107 | 1.88 | -0.386 | 0.0927 | 0.895 | 1.15 | 0.0875 | 1.9 | 0.402 | 2.31
4 | ACTCGTTGGTCAGCTGAGGTCACACACAATTCGG | 3.88 | 3.44 | 2.55 | 3.61 | 0.51 | 3.65 | 1.26 | 1.84 | 0.425 | 1.25 | 0.747 | 2.05 | -0.129 | 0.631 | 3.13 | 5.42 | 1.8 | 4.47 | 1.77 | 3.58
5 | CCTACTGGGCCAAGTTCATTGATCAGTCAAAGCA | 0.51 | 0.916 | 0.751 | 0.634 | -0.712 | 1.83 | 1.24 | 2.02 | 0.309 | 1.6 | 3.93 | 3.54 | 0.0503 | -0.432 | 1.19 | 2.85 | 3.64 | 0.935 | 0.262 | 1.88
6 | TCTTGTAGATCAAAGGTTACGAAAGCCGAAGCCT | 2.01 | 2.2 | 0.222 | 2.27 | -0.174 | 4.71 | 8.72 | 8.23 | 7.86 | 8.98 | 2.12 | 3.96 | 0.521 | 0.147 | 1.11 | 2.41 | -0.449 | 3.28 | -0.123 | 2.14
7 | TTACCAAGGTGAGCTGAGGTCGATGATCCAACTC | 2.13 | 0.545 | -0.604 | 0.0564 | -1.26 | 1.2 | 0.288 | 0.701 | -0.265 | 0.0498 | 0.764 | 2.27 | -0.223 | -0.4 | -0.24 | 3.58 | -0.352 | 1.23 | -0.656 | 1.72
8 | TCTTGCAGATCAGCAGGTTAAGAAAGCTGGCCAA | -0.157 | -0.083 | -0.809 | -0.061 | -1.04 | 0.615 | -0.601 | 0.866 | 1.59 | 1.15 | 0.806 | -0.167 | -1.23 | -0.975 | -0.869 | -0.219 | -1.1 | 0.16 | -1.56 | 0.155
9 | CGTCCAAGATCAGAGAGGTCAGTGAATGCCGAGT | 1.64 | 2 | 1.44 | 1.92 | 0.00137 | 2.52 | 0.376 | 0.581 | 0.00146 | 0.0792 | 0.179 | 0.0749 | -0.351 | -0.769 | 2.69 | 3.22 | 2.06 | 3.09 | 1.49 | 2.95
10 | TCTGCTAGCTCAACGATGGTCAGCTAATCTGCTA | -0.518 | -0.557 | -0.771 | -1 | -1.03 | -0.335 | -0.32 | 0.116 | 1.25 | 0.838 | 0.317 | -0.338 | -0.717 | -0.143 | -1.44 | -0.381 | -0.501 | -0.407 | -1.12 | -0.267
11 | CGTAGCAGGCCAGGGTCACTCAAGCATTTCGCTT | 2.18 | 1.78 | -0.329 | 2.14 | -1.14 | 2.89 | 0.663 | 1.49 | -0.228 | 0.716 | 0.638 | 1.11 | -0.725 | -1.16 | 0.494 | 2.28 | -0.189 | 2.69 | -0.182 | 2.66
12 | AATACAGGGTCATCGTAGGCCAGACTACGCACAG | 7.17 | 6.52 | 2.16 | 5.02 | 1.46 | 6.05 | 6.77 | 6.04 | 2.96 | 4.83 | 2.63 | 4.16 | 1.31 | 1.03 | 2.16 | 4.73 | 0.736 | 4.7 | 0.914 | 4.5
13 | AGTCAAAGTTCAGGACGCGGTAACGTAAAGCACG | 3.88 | 3.44 | 1.09 | 1.68 | 0.0515 | 3.08 | 4.39 | 4.71 | 1.96 | 3.51 | -0.435 | 1.23 | -0.53 | -0.304 | 1.62 | 2.37 | 0.876 | 2.21 | 0.353 | 4.19
14 | CCTACTGGACCATCAGGTCATTGATATCAACGTT | 1.87 | 1.86 | 2.81 | 2.53 | 1.02 | 2.43 | 1.14 | 1.97 | 0.798 | 1.68 | 2.13 | 2.58 | 0.468 | 0.568 | 2.23 | 2.09 | 1.45 | 2.25 | 1.47 | 1.97
